# Screening results deposited in PubChem by National Center for Advancing Translational Sciences (NCATS).
# Hits are enriched below; roughly 19% of the tested compounds scored in any of these assays.
# TDP1 cell noCPT – qHTS for Inhibitors of human tyrosyl-DNA phosphodiesterase 1 (TDP1): qHTS in cells in absence of CPT; DT40 Tdp1-/- hTDP1 cells, no CPT, ATP luminescence, 48 h; Potency, µM (titrated, usually from 46.2 µM), without a hit: at the top dose activity change, negative = growth inhibition, hits mostly inhibitors; actives 15% (n = 420,000); further: potency means the concentration at half of the fitted maximal effect; nearly all actives have a fitted effect of over 55% in size
#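 Growth kinetics read by CellTiter-Glo luminescence after ≥48 hr at 37 °C. Cells: DT40 Tdp1-/- stably carrying human TDP1, 400 per well, compound exposure in the absence of CPT (DMSO vehicle).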
# IL1B secr inh – inflammasome signaling inhibition, IL-1 beta readout; activity change, % at 57.5 µM; AID 743279; THP-1 LPS/ATP IL-1B secretion, AlphaLISA, 16 h; stronger effect = lower value; actives 4.7% (n = 360,000); in the data active means activity change below about -50%; inconclusive means mostly about -30% to -49%
#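 Secreted IL-1B measured by AlphaLISA bead assay after 16 h compound exposure of THP-1 cells; compounds (final up to 57.5 uM) added 1 h before LPS (250 ng/mL) and ATP (1.25 mM) stimulation; lower signal means less secretion.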
# HT1080NT lethal – kills 2HG-producing HT-1080-NT fibrosarcoma cells | HT-1080-NT fibrosarcoma viability, CellTiter-Glo ATP luminescence, 48 h | AID 686970 | actives 1.6% (n = 360,000) | Potency, µM (series often up to 46.1 µM), without a hit: top-dose activity, negative = less viability, usual class: cytotoxic;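 further: NT is the 2HG producing partner of a matched IDH1 knockdown line; potency means the concentration at half of the fitted maximal effect; 0% = DMSO-treated cells and -100% = media-only wells without cells; nearly all actives have a fitted effect of over 55% in size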
#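 750 cells/well, RPMI + 5% FBS; 2 h settle, compound pin-transfer, 48 h at 37 degrees C. CellTiter-Glo 10 min RT, luminescence. Normalized to DMSO and media-only wells.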
# TDP1 cell CPT – growth inhibition of DT40 Tdp1-/-;hTDP1 cells with camptothecin (screen for TDP1 inhibitors); chicken DT40 Tdp1-/-;hTDP1 cells + 20 nM CPT, ATP luminescence, 48 h; AID 686979; Potency, µM (doses to about 46.2 µM), for inactives: at the highest dose activity change, negative = growth inhibition, hits mostly inhibitors; actives 12% (n = 420,000); further: potency means the concentration at half of the fitted maximal effect; nearly all actives have a fitted effect of over 55% in size
#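 Cell growth measured by CellTiter-Glo luminescence after a minimum 48 h, 37 C compound exposure with 20 nM CPT in Tdp1-knockout DT40 cells stably expressing hTDP1, seeded 400/well; qHTS titration format.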
# HT1080 IDH1KD tx – kills HT-1080 cells with IDH1 knockdown | HT-1080 IDH1 knockdown viability, ATP luminescence, 48 h | actives 2% (n = 360,000) | AID 686971 | Potency, µM (titrated, usually from 46.1 µM), inactives show at the top dose activity, negative = toxicity, actives largely listed as cytotoxic;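 further: potency means the concentration at half of the fitted maximal effect; 0% = DMSO wells and -100% = cell-free medium wells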
#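 Viability of IDH1-knockdown HT-1080 fibrosarcoma cells was assessed by CellTiter-Glo after 48 h at 37 °C with titrated compound; concentration-effect curves were classified by fit quality and response size.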
# ELG1 repair inh – blocks ELG1-dependent DNA repair in HEK293T cells; HEK293T ELG1-luciferase reporter, luminescence, 16 h; DNA damage induced by 5-fluorouridine; Potency, µM (titrated, usually from 46.1 µM), without a hit: at the highest dose activity change, negative = inhibition, usual class: inhibitors; AID 504467; actives 2.3% (n = 330,000); further: potency means the concentration at half of the fitted maximal effect; nearly all actives have a fitted effect of over 55% in size
#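 5-Fluorouridine DNA damage + compound/DMSO, 2,000 cells/well, 16 h, 37 °C/5% CO2. ONE-Glo, 30 min RT, luminescence. Readout = decrease in reporter signal.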
# An asterisk follows results filed as active; u = inconclusive; x = not tested or not shown; ! = not confirmed by another sample. Unless noted, the call rests on the fitted dose curve; in most records, active means well fitted curve in the direction sought with a large enough effect; inconclusive means small, poorly fitted or top-dose-only effect, or another doubt; inactive means no such curve, though single readings can be large; an effect the other way counts as inactive or inconclusive. Unless noted, on the % scale 0 is the no-effect control and ±100 the full control effect.
SMILES,TDP1 cell noCPT,IL1B secr inh,HT1080NT lethal,TDP1 cell CPT,HT1080 IDH1KD tx,ELG1 repair inh
Cn1cc(-c2nc3cnc(Oc4ccccc4)nc3n(Cc3cccs3)c2=O)c2ccccc21,-4%,x,x,-15%,x,x
CN(Cc1ccccc1)C(=O)COC(=O)CCC(=O)c1ccc(Cl)cc1,4%,5,1%,-22%,-3%,14%
CCCCCOc1ccc(Br)cc1CSC(=N)N,2.3µM*,-97*,u,5.2µM*,u,u
O=C(NC(c1ccccc1)c1cnccn1)C1CCN(CCOc2ccc(Cl)cc2Cl)CC1 (centres undefined),18µM*,u,16µM*,16µM*,u,x
CCn1cc([N+](=O)[O-])c(C(=O)N2CCCCCC2)n1,26%,5,2%,19%,0%,13%
COc1ccc(C)cc1NC(=O)Nc1cccc(C)c1,-6%,0,17%,-26%,0%,-5%
COc1cc(-c2cc(NC(C)=O)c3ncc(-c4ccc(F)cc4)n3c2)cc(OC)c1OC,15µM*,x,-22%,u,u,x
CC(C)c1ccc(NC(=O)Nc2nc(C(N)C3CCCCC3)cs2)cc1 (centres undefined),u,-113*,u,u,21µM*,x
COC1CC(NC(C)=O)C(OC(=O)c2ccccc2)C(CBr)O1 (centres undefined),-11%,19,9%,-12%,8%,x
Cc1cccc2nc(-c3ccccc3)nc(N[C@@H](CO)c3ccccc3)c12,u,-63*,u,u,u,9.2µM*
COc1ccc(CN(C)C(=O)c2ccccc2Sc2ccccc2C#N)cc1OC,u,u,-4%,16µM*,-26%,-18%
O=C(Nc1c(F)cccc1F)c1cnc(N2CCN(c3ccccn3)CC2)c2ccccc12,23µM*,u,-18%,23µM*,-15%,18µM*
CC(Nc1nc(-c2ccc(F)cc2)cs1)c1nc2cc(C(F)(F)F)ccc2n1CCOCCO (centres undefined),u,1,10%,u,3%,x
Cc1sc2nc(C3CC3)nc(N3CCN(C(=O)c4ccc(F)cc4)CC3)c2c1C,23µM*,-60*,u,u,u,u
CCc1noc(C)c1C(=O)Nc1ccc(C(F)(F)F)cc1,-1%,12,-6%,-12%,1%,-4%
Cc1nc(-c2ccc(S(=O)(=O)N3CCN(Cc4ccccc4)CC3)s2)cs1,9.2µM*,-20,u,u,-14%,u
CC(C)NC[C@@H](O)COc1cccc2ccccc12,21µM*!,-15,x,30µM*!,x,11%
Cc1ccc2onc(CNC(=O)N3CCN(c4cccc(C(F)(F)F)c4)CC3)c2c1,u,x,x,-28%,x,x
COc1ccc(CC(=O)Nc2ccc(N3CCCC3)c(C)c2)cc1,u,-21,-1%,u,-1%,5%
Cc1cc(C)n(-c2nc3ccccc3nc2Nc2ccc(Cl)cc2Cl)n1,-27%,x,x,0%,x,x
O=C(Nc1cccc(Cl)c1)Nc1ccc(Br)cc1F,12µM*,-59*,-20%,21µM*,-28%,14%
CC(C)c1ccc(Nc2c(-c3ccccc3O)nc3cnccn23)cc1,21µM*,x,x,u,x,x
Cc1cccc(-n2nc(C(=O)c3ccco3)cc(-c3nc4ccccc4[nH]3)c2=N)c1,8.2µM*,-12,0%,16µM*,-7%,13µM*
Cn1nnnc1Sc1ncnc2scc(-c3ccc(Cl)cc3)c12,x,x,x,x,x,16µM*
CCC(=O)NCCc1sc2nc(-c3ccc(OC)cc3)nn2c1C,u,x,x,-25%,x,x
SMILES,TDP1 cell noCPT,IL1B secr inh,HT1080NT lethal,TDP1 cell CPT,HT1080 IDH1KD tx,ELG1 repair inh
O=C(Nc1ccc(OC(F)(F)F)cc1)Nc1cccnc1,u,43,6%,u,5%,u
CCc1ccccc1NC(=O)Cn1nc(C)c2nn(-c3ccc(Cl)cc3)c(C)c2c1=O,15µM*,x,x,u,x,x
Cc1cc(C)cc(N=c2c([N+](=O)[O-])nn(-c3ccc4c(c3)OCCO4)n2O)c1,2.9µM*,-19,-6%,2.6µM*,-28%,1%
COc1cccc(OCC(=O)N(C)Cc2nc(-c3cccc(C)c3)no2)c1,-28%,-1,-20%,0%,-15%,-15%
CCCCNC(=O)C[C@@H]1C[C@@]2(C(=O)OCC)CCCC=C2N(Cc2ccco2)C1=O,u,0,11%,u,14%,x
CCn1c(O)c(N=Nc2ccc3ccccc3n2)c2ccccc21,23µM*,u,12%,u,21%,u
O=C(COC(=O)Cc1c(F)cccc1Cl)NC1CCS(=O)(=O)C1 (centres undefined),5%,-3,-1%,-2%,-8%,7%
CC(=O)C[C@H](O)CC(=O)[C@@H]1OC(=O)CCCCCCc2ccccc21,-17%,24,3%,1%,16%,7%
Cn1c(=O)c2c(nc(Oc3ccccc3Cl)n2Cc2ccc(C#N)cc2)n(C)c1=O,4%,x,x,-1%,x,x
COc1ccc(OC)c(CN2C(=O)CSCC2(C)C(=O)Nc2c(C)cccc2C)c1 (centres undefined),-7%,-67*,2%,-7%,3%,x
Cc1ccc(NC(=O)Cn2ccn(-c3ccc(F)c(F)c3)c(=O)c2=O)cc1C,-2%,x,x,-2%,x,x
CCCS(=O)(=O)NC(=O)C1(C)CCCN(C(=O)c2cc(OC)ccc2Br)C1 (centres undefined),-2%,38,10%,-4%,1%,x
